This is a sample that favours compounds with a hit; in the whole collection about 4.7% have one here.
tim10-1 inh: inhibits growth of tim10-1 mutant yeast; S. cerevisiae tim10-1 ts strain growth, BacTiter-Glo, 24 h; inhibition, % at 20 µM; 330,000 tested, 2.2% active;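 active = inhibition of at least 40%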;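 note: mutant grown at 25 °C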
PfHsp90 set2: inhibits growth of yeast expressing Plasmodium falciparum Hsp90; AID 504621; inhibition, % at 9.4 µM; S. cerevisiae expressing PfHsp90, BacTiter-Glo ATP, 48 h; yeast lacking PDR1 and PDR3 efflux regulators; 310,000 tested, 0.32% active;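 active = every replicate shows inhibition above about 80%, whatever the replicate mean, limit read from the data; inconclusive = mean inhibition reaches the set limit but some replicate falls short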
ATG4B inh: inhibitors of human ATG4B cysteine protease; ATG4B cleavage of LC3-PLA2, NBD-HPC fluorescence, 1 h; inhibition, % at 8.33 µM; 340,000 tested, 0.51% active; in the data active = inhibition above about 40%
Target sequence (Q9Y4P1 whole entry, looked up): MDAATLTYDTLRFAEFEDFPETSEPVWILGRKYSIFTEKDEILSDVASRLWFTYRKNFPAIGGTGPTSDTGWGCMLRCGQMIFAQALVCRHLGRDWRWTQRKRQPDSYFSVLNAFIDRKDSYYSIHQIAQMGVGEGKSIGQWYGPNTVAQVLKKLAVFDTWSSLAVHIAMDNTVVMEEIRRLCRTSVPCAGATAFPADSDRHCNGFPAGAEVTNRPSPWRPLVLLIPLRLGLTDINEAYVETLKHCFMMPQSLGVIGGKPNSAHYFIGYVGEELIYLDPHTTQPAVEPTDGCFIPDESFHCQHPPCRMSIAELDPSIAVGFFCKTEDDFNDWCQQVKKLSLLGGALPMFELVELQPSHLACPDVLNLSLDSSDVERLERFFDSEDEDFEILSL
TIM10 inh: growth inhibitors of TIM10 yeast strain. S. cerevisiae TIM10 strain growth, BacTiter-Glo luminescence, 24 h. inhibition, % at 10 µM. 330,000 tested, 1.4% active;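 active = inhibition of 40% or more at the single tested concentration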;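 note: wild-type TIM10 isogenic control strain grown at permissive 25 °C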
tim23-1 inh: inhibits growth of tim23-1 mutant yeast; S. cerevisiae tim23-1 growth, BacTiter-Glo luminescence, 24 h; inhibition, % at 20 µM; 330,000 tested, 1.3% active; AID 463212;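 active = growth inhibition of the mutant yeast at or above 50%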;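 note: temperature-sensitive mutant grown at 25 °C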
SKKanGAS inh: blocks kanamycin growth of S. pyogenes SKKanGAS strain | BacTiter-Glo, 6 h | 300,000 tested, 1.3% active | AID 1662 | inhibition, % at 7.5 µM;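 active = mean replicate score, as percent of positive control median, at least 50; inconclusive = mean below 50 but one replicate at or above 50; inactive = mean and every replicate below 50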;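 note: strain carries kanamycin resistance gene driven by streptokinase promoter and grows in 40 µg/ml kanamycin; loss of luminescence reflects streptokinase promoter inhibition or plain growth inhibition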
Of the large screens only hits and unclear results are named; the others gave an inactive call.

CCOc1ccc(/C=N/Nc2cc(N3CCOCC3)nc(C)n2)c(O)c1	SKKanGAS inh 65
Fc1ccc(C2CC(c3ccc(F)cc3)n3ncnc3N2)cc1 (stereo not given)	none
Cc1onc(-c2ccccc2Cl)c1C(=O)Nc1cccc(-c2nc3ncccn3c2C)c1	none
O=[N+]([O-])c1cccnc1N1CCC(c2cc(-c3ccc(Cl)cc3Cl)n[nH]2)CC1	SKKanGAS inh 80
CSc1nc(Cl)c(Cc2ccc(OC(C)C)cc2)c(N2CCOCC2)n1	none
Cc1ccc(/C=C2/NC(=O)N(Cc3ccc(Br)cc3)C2=O)o1	PfHsp90 set2 108.8
Cc1ccc2[nH]c3c(c2c1)CN(C(=O)CN1CCN(C(=O)c2ccco2)CC1)CC3	none (no result: PfHsp90 set2, ATG4B inh)
O=C(Nc1ccc(N2CCN(C(=O)c3cccs3)CC2)c(Cl)c1)c1ccco1	none (no result: PfHsp90 set2)
Cc1cc(C)c(S(=O)(=O)/N=C2/C=C(SCC(=O)O)C(=O)c3ccccc32)cc1C	none (no result: SKKanGAS inh)
CCCCCCCCC(=O)NNC(=O)c1c(O)c2ccccc2n(CCC)c1=O	SKKanGAS inh 116.7
COc1ccc(C(=O)NC(=S)NCc2ccccc2)cc1	none
COc1ccc(-c2ccc(/C=N/NC(=O)Cc3nnc(N)s3)o2)cc1Cl	none (no result: PfHsp90 set2)
O=C(NC(=S)Nc1cc(Cl)ccc1O)c1cccc(Br)c1	SKKanGAS inh 108
COc1cc([N+](=O)[O-])cc(/C=N/NC(=O)c2cncc(Br)c2)c1O	SKKanGAS inh 94
Cn1c(=O)c2c(SCC(=O)NCCc3ccccc3)nc(C3CC3)nc2n(C)c1=O	none (no result: PfHsp90 set2)
O=C1c2ccccc2-c2nnc(-c3ccc(F)cc3)cc21	none
O=C(/C=C/Nc1ccccc1O)c1ccco1	none
Cc1[nH]n(-c2nc(-c3ccc(Cl)cc3)cs2)c(=O)c1N=Nc1ccc(O)cc1	SKKanGAS inh 61
Cc1cccc(NC(=O)CSc2nc3nc4c(cc3c(=O)n2-c2ccccc2)CCCC4)c1	none
NC(=O)c1ccsc1NC(=O)COC(=O)C1=NNC(=O)CC1	none (no result: PfHsp90 set2, SKKanGAS inh)
CCn1cc(C(=O)O)c(=O)c2cc(F)c(N3CCNCC3)cc21	none (no result: ATG4B inh)
Cc1cc(C)cc(N2C(=O)C=CC2=O)c1	PfHsp90 set2 108 (no result: tim10-1 inh, TIM10 inh, tim23-1 inh, SKKanGAS inh)
Cc1ccc(NS(=O)(=O)c2ccc(C3CCCCC3)cc2)cc1	SKKanGAS inh 76
CC(C)C1Nc2c(O)cc(Cl)c([N+](=O)[O-])c2C2C=CCC21 (stereo not given)	PfHsp90 set2 110, SKKanGAS inh 79 (no result: tim10-1 inh, TIM10 inh, tim23-1 inh)
C=C(C)COc1ccc(-c2[nH]ncc2Oc2ccc(OC)cc2)c(O)c1	PfHsp90 set2 inconclusive, SKKanGAS inh 56
Cc1ccc2c(c1C)-c1c(ccc(C)c1C)C(=O)C2=O	PfHsp90 set2 103 (no result: tim10-1 inh, TIM10 inh, tim23-1 inh, SKKanGAS inh)
CC(C)C(=O)N(c1ccc2oc(=O)sc2c1)S(=O)(=O)c1cccs1	none
CCCCC(CC)C(=O)Oc1ccc(O)c(C(C)(C)C)c1 (stereo not given)	SKKanGAS inh 61.0
O=C(NCc1ccc2c(c1)OCO2)Nc1ccc(F)cc1	SKKanGAS inh inconclusive
COc1cc(C(Nc2ccccn2)c2ccc3ccc(C)nc3c2O)cc(OC)c1O (stereo not given)	none
COc1ccc(-c2csc(N)n2)cc1	none
CCCOc1ccc(Cc2c(Cl)nc(SC)nc2N(C)C)cc1	SKKanGAS inh 64
COc1ccc2c(c1)OC[C@H]1[C@H]2N2C(=O)c3cc(Cl)ccc3NC(=O)[C@@]2(C)[C@H]1c1ccccc1	PfHsp90 set2 active (no result: SKKanGAS inh)
Cc1csc(NC(=O)COCC(=O)O)c1-c1nc2ccccc2s1	SKKanGAS inh 50.5
Cc1ccccc1NS(=O)(=O)c1ccc(C)c(C(=O)N2CCOCC2)c1	SKKanGAS inh 52.1
Cc1cc(C)n(-c2nc(C)nc(NCc3ccccc3)n2)n1	SKKanGAS inh 58
CN(C)c1ncc(C2=C(Cl)C(=O)C(N3CCCC3)=C(Cl)C2=O)s1	SKKanGAS inh 76.6
CCOC(=O)N1CCN(C(=O)c2ccc3c(c2)NC(=O)/C(=C\c2ccc(OC)c(OC)c2)S3)CC1	SKKanGAS inh 101
C[C@@H]1CN(c2c(F)c(F)c3c(=O)c(C(=O)O)cn(C4CC4)c3c2F)C[C@H](C)N1	SKKanGAS inh 64.6
CCC(C)Sc1cc(C(F)(F)F)c(C(=O)Nc2ccc(Cl)cc2)cn1 (stereo not given)	SKKanGAS inh 70
CCNCc1cc(Cl)c(OCc2ccccc2)c(OCC)c1	none
CNC(=S)NNc1nc(-c2ccccc2)c2cc(Cl)ccc2n1	none

From PubChem BioAssay
